# Screens deposited in PubChem BioAssay by National Center for Advancing Translational Sciences (NCATS).
# Many of the other results were omitted from the sample, so hits are more common in it than they were.
# Pf Dd2 growth – inhibitors of Plasmodium falciparum Dd2 growth. P. falciparum Dd2 growth, SYBR Green, 72 h. Potency, µM (doses to about 28.9 µM), inactives show top-dose activity, negative = inhibition, hits mostly inhibitors. 120,000 tested, 4.3% active; active means well fitted inhibition curve with a large enough effect;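 further: plate controls were DMSO vehicle for no effect and reference drug for full effect; nearly all actives have a fitted effect of over 65% in size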
#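 Readout: SYBR Green fluorescence, 485 nm excitation, 535 nm emission, after ~16 h lysis at 37C. Before that, Dd2-infected red cells (2.5% hematocrit) grew 72 h with compound, 29 uM top final concentration.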
# An asterisk follows results filed as active; i = inactive; [ ] = dose if it differs, or a comment. Potency means the concentration at half of the fitted maximal effect.
SMILES,Pf Dd2 growth
COc1ccc(-c2nc(CSc3nncn4c3cc3occc34)c(C)o2)cc1,10µM*
CS(=O)(=O)N1CCC(c2nccn2Cc2ccncc2)CC1,17.7%
OC[C@@H]1CNC[C@H]1C1CCN(Cc2ccco2)CC1,11.1%
NCc1cccc(-c2ccc(F)cc2F)c1,12.6µM*
CN1C(=O)C2(CCN(Cc3ccc(C(F)(F)F)cc3)C2)c2ccccc21 (stereo not drawn),i
CCC(=O)NCCn1c(C)nc2cc(S(=O)(=O)N3CCOCC3)ccc21,-0.2%
Cc1nc(-c2ccc(C(F)(F)F)cc2)cc([C@H]2CN3CC[C@H]2C[C@@H]3CNC(=O)N2CCOCC2)n1,i
CC(C)=CCN1Cc2ccccc2NC(=O)C12CCNC2 (stereo not drawn),-13.7%[44.1 µM]
O=C(O)Cc1cc(C2CCN(Cc3cn(-c4ccccc4)nn3)CC2)n[nH]1,2.1%
COc1ccccc1C(=O)N1CCC2(CC1)CC(=O)c1ccc(Cl)cc1O2,-18.4%
CCN(CC)C(=O)N1CCC(n2c(C)cnc2C2CCOCC2)CC1,1.4%
Cc1ccc2c(c1)N(CCC(=O)NCc1ccccc1Cl)C(=O)CO2,46.4%
COc1cccc(-c2ccc(CN3CCN(c4cc(Cl)ncn4)C(=O)C3)cc2)c1,-23.0%
CCC(CC)c1cc([C@H]2CN3CC[C@H]2C[C@@H]3CNC(=O)c2ccc(N(C)C)cc2)nc(-c2ccncc2)n1,-16.2%
COc1cc(NC(=O)Cn2c(-c3ccccc3)nc(C)c(CCO)c2=O)cc(OC)c1,8.91µM*
CCC1=NS(=O)(=O)c2cc(NC(=O)C3CC3)ccc2N1CCOC,-15.5%
COc1ccc(CNC(=O)CSc2ncc3c(n2)-c2ccc(Cl)cc2N(Cc2ccc(F)cc2)S3(=O)=O)cc1OC,11.2µM*
CN(C)CC1(O)CCC2(CCN(C(=O)CCCc3ccccc3)CC2)CC1,i
COc1ccc(NC(=O)c2ccc3c(c2)N(C)C2CCCCCN2C3=O)cc1Cl (stereo not drawn),-9.8%
Cc1ccc(Cl)cc1NC(c1ccc(F)cc1)c1nnc(-c2ccccc2)o1 (stereo not drawn),12.6µM*
O=C(c1ccc2c(c1)OCO2)N1CCC(Cc2nc(-c3ccccc3)no2)CC1,5.5%
C[C@H]1[C@@H]2[C@@H](O)C([C@H](C)C(=O)NC3CCCCC3)CC[C@@]2(C)CC[C@@H]1NC(=O)c1ccccn1 (stereo partly drawn),-23.0%
CC(C)CCN1CCC(N2CCN(S(=O)(=O)c3ccc(F)cc3F)CC2)C1=O (stereo not drawn),i
O=C(c1ccncc1)N1CC2CCC(C1)N2Cc1cccc(-c2ccc(F)cc2F)c1,-8.8%
COc1cccc(N2C(=O)NC(=NC3CCCC3)C23CCCN(C(=O)c2ccccc2F)C3)c1 (stereo not drawn),13.0%
SMILES,Pf Dd2 growth
Cn1nc(-c2cccs2)cc1[C@H]1CN2CC[C@H]1C[C@@H]2CNS(=O)(=O)c1ccccc1,i
CC(=O)N1CCCc2ccc(NS(=O)(=O)c3cccc(Cl)c3)cc21,5.5%
COc1ccc(-c2nc(C(C)C)nc3c2CN([S+](=O)([O-])c2cccs2)CC3)cc1,5.01µM*
CCC(C)NC(=O)C(NC(=O)c1ccc(OC)cc1)C1CCN(C(=O)CC(C)C)CC1 (stereo not drawn),i
Cc1nc(-c2cccc(Cl)c2)n(CC(=O)Nc2cccc(C(C)C)c2)c(=O)c1CCO,5.01µM*
CC(C)c1ccc(NC(=O)OC[C@H]2C[C@@H]3CCN2C[C@@H]3c2cc(C3CCCCC3)nn2C)cc1,-23.2%
CC(C(=O)N1CCCC1)N1CCC2(CCC(=O)N(CCO)C2)CC1 (stereo not drawn),-5.5%
O=C(CCNc1c(-c2cccc(F)c2)nc2cnccn12)NCc1ccccc1,i
Cc1nc(-c2ccc(F)cc2)n(CC(=O)Nc2ccc(C(C)C)cc2)c(=O)c1CCO,7.08µM*
Cc1cnc(C(=O)NC2C[C@H]3CC[C@@H](C2)N3C(=O)COc2ccc(Cl)cc2C)cn1 (stereo partly drawn),i
CN1C(=O)C2(CCN(Cc3cccc4ccccc34)C2)c2ccccc21 (stereo not drawn),12.6µM*
Cc1ccc(NC(=O)Cn2c(-c3cccc(Cl)c3)nc(C)c(CCO)c2=O)cc1,-12.3%
CC1CCC2(CC1)NC(=O)N(CC(=O)Nc1ccccc1F)C2=O (stereo not drawn),39.8%
COc1ccc(-c2cc(N3CCN(C(=O)c4ccc(C)nc4)CC3)n[nH]2)cc1,i
COCCNC(=O)c1ccc(-n2c(-c3ccccc3)cc3c2CCCCC3)cc1,-20.6%
CCCC(=O)N1Cc2ccccc2CC2(CCCN2Cc2ccncc2)C1 (stereo not drawn),8.91µM*
CCn1c2ccccc2c2nnc(N3CCN(c4cccc(Cl)c4)CC3)nc21,-4.2%
O=C(CCn1cccn1)N1CC(F)(F)C[C@H]1c1nc(C2CC2)no1,48.2%
CCNC(=O)N1CCCOCCNC(=O)[C@@H]2CCC[C@@H]21,14.6%
c1ncnc(NCC2(N3CCOCC3)CCCCCC2)n1,-14.2%
COc1ccc(CC(=O)N2CCc3nc(C4CC4)nc(-c4ccc(Cl)cc4)c3C2)cc1,i
COc1cc(OC)cc(C(=O)N2CCC3(CC2)N=C(c2ccccc2)NO3)c1,15.3%
Cc1cc(=O)n(CC(=O)Nc2cccc(F)c2)c(-c2ccccc2)n1,i
O=C(O)C1(Oc2ccc3ncccc3c2)CCN(Cc2cccnc2)CC1,0.4%
CC(C)(N)C(=O)N1CCCC(N2CCN(c3cccc(C(F)(F)F)c3)CC2)C1 (stereo not drawn),-0.9%
SMILES,Pf Dd2 growth
CC(=O)N1CCN(Cc2ccc(F)c(C(F)(F)F)c2)CC(O)C1 (stereo not drawn),-18.4%
Cc1ccc(Cl)cc1N1CCN(C(c2ccc(F)cc2)c2nnc(-c3ccccc3)o2)CC1 (stereo not drawn),7.94µM*
Cc1cc(C)c([S+](=O)([O-])c2nnn3c2nc(N2CCC(F)CC2)c2ccccc23)c(C)c1,11.2µM*
CCCC(=O)N1CCC2(CC1)NCCc1c2[nH]c2ccc(OC)cc12,-7.7%
CC(=O)NCC(=O)N1CCCn2cc(-c3ccc4c(c3)OCO4)nc21,-18.3%
Cc1nn(C)cc1CN1C[C@@H](COCC(N)=O)[C@H](c2ccncc2)C1,-7.2%
COc1ccc(CN2C[C@@H](F)[C@@H](OCc3nc4ccc(F)cc4[nH]3)C2)cn1,-15.6%[44.1 µM]
O=C(O)CCCC(=O)N1Cc2ccccc2CC2(CCCN2Cc2ccccc2)C1 (stereo not drawn),-6.8%
CCN1C(=O)C(CC(=O)NC2CCCCCC2)Sc2ncccc21 (stereo not drawn),-5.4%
O=C([C@H]1C[C@H](Oc2ccccc2)CN1C(=O)NC1CCCCC1)N1CCOCC1,9.1%
CCSc1nc(-c2ccccc2)nc2c1Cc1c(CO)cnc(C)c1O2,11.4%
O=[N+]([O-])c1ccccc1CN1C[C@H](O)C[C@H]1c1nc(Cc2ccc(F)cc2Cl)no1,i
CN(CC1CCOCC1)C(=O)c1ccc(F)c(F)c1,-13.1%
O=C(Cc1ccccc1)N1CCC2(CNS(=O)(=O)c3cccnc3O2)C1 (stereo not drawn),59.7%
Cn1c(C(=O)N2CCc3c(n(Cc4cccnc4)n(-c4ccccc4)c3=O)C2)cc2ccccc21,-24.9%
CO[C@H]1COCCN(C(=O)c2cccc(F)c2)C1,13.2%[44.1 µM]
O=C(NC1CCCc2c1[nH]c1ccc(F)cc21)C1(c2ccccc2)CCOCC1 (stereo not drawn),-18.5%
Cc1cnc(C(=O)N2CCCC(Cc3noc(-c4ccccn4)n3)C2)cn1 (stereo not drawn),-3.5%
CCc1c(C)sc2c1CCN(Cc1ccccc1)C2c1ccccc1 (stereo not drawn),4.47µM*
O=C(NCC1CN(C(=O)Cc2ccc3c(c2)OCO3)CC12CN(c1ccccc1)C2)c1ccccc1 (stereo not drawn),i
